Reference: ChEMBL document CHEMBL3988442, “University of Dundee, Small-Polar-MMV Screening Library” (2021)

Key:
[1] = molecular target: T1, Aspartate--tRNA(Asp/Asn) ligase (Mycobacterium tuberculosis (strain ATCC 25618 / H37Rv)) (UniProt P9WFW3); test: Assay for Asp RNA synthetase-1 from Mycobacterium tuberculosis; format: functional; set-up: scale not given: direction of the effect not stated beside the values; details: 30 µM; note: in the data most compounds retested in dose-response had high values
T1 sequence (whole entry): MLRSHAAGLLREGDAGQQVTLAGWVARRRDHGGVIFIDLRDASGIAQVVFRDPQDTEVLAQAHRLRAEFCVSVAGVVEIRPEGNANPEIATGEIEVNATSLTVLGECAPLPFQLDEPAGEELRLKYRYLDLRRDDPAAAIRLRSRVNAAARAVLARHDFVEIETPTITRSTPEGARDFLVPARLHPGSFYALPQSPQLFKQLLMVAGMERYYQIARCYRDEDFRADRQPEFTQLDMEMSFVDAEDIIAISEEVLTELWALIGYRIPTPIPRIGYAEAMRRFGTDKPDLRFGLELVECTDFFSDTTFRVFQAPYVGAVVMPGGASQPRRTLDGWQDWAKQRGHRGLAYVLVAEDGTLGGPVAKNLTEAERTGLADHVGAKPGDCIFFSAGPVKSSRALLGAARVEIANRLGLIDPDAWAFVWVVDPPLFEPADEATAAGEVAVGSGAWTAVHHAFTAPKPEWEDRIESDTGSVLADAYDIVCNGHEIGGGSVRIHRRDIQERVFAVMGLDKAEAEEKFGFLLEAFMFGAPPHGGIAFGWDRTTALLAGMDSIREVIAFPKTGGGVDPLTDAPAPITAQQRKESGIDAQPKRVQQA

[2] = molecular target: Shiga toxin 2 (Escherichia coli O157:H7) (UniProt P09385+P09386); test: E. coli 0.157:H7 Shiga Toxin SOP - stx2 screening assay; format: functional; set-up: scale not given: direction of the effect not stated beside the values; details: 30 µM

## Cn1ccc(C(=O)NCc2cccc(N3CCCCC3=O)c2)cc1=O
[1]
  Percent Effect: 0.417%
[2]
  Percent Effect: -29.6%

## Cn1cc(CNCC2Cn3nnc(-c4ccccc4)c3CO2)cn1 (centres undefined)
[1]
  Percent Effect: 5.57%
[2]
  Percent Effect: -42.7%

## O=C(CCc1nccs1)N1CCN(c2cccnn2)CC1
[1]
  Percent Effect: -2.05%
[2]
  Percent Effect: 12.9%

## OC(CN(Cc1ccccc1)Cc1ccncc1)c1cccs1 (centres undefined)
[1]
  Percent Effect: -1.23%
[2]
  Percent Effect: 4.51%

## CCn1c(C(=O)N2CCN(C(=O)NC(C)C)CC2)cc2ccccc21
[1]
  Percent Effect: 2.76%
[2]
  Percent Effect: 18.3%

## Cc1ccc(-c2nnc(CNCCn3cc(C)cn3)o2)cc1
[1]
  Percent Effect: 2.15%
[2]
  Percent Effect: -42%

## CS(=O)(=O)c1ccc(CNC2CCCN(c3cccnn3)C2)cc1 (centres undefined)
[1]
  Percent Effect: -4.64%
[2]
  Percent Effect: 4.3%

## O=C(CSc1ccncc1)N1C[C@H]2CC[C@@H]1CN(Cc1cccnc1)C2
[1]
  Percent Effect: 2.67%
[2]
  Percent Effect: -11.3%

## Cc1ncccc1Oc1nccnc1C1CCN(C(C)C)CC1
[1]
  Percent Effect: -4.09%
[2]
  Percent Effect: -1.37%

## Fc1cccnc1CN1CCCCC1c1ccn2ccnc2n1 (centres undefined)
[1]
  Percent Effect: 1.4%
[2]
  Percent Effect: -17.1%

## O=C(NCC1CC1)Nc1cnc2cc(Cl)ccc2c1O
[1]
  Percent Effect: -0.223%
[2]
  Percent Effect: -0.695%

## Cn1cccc1C(CNC(=O)c1ccc(F)cc1F)N1CCCCCC1 (centres undefined)
[1]
  Percent Effect: 1.24%
[2]
  Percent Effect: -33.8%

## Cc1noc([C@H]2C[C@H]3OCC[C@H]3N(S(=O)(=O)C3CC3)C2)n1
[1]
  Percent Effect: 0.456%
[2]
  Percent Effect: 19.9%

## C[C@@H]1CN(C(=O)c2cccs2)C[C@]12CCN(CCN(C)C)C2=O
[1]
  Percent Effect: -0.228%
[2]
  Percent Effect: -8.44%

## COCCOc1ccc(NC(=O)N(C)Cc2ccsc2)cn1
[1]
  Percent Effect: 0.514%
[2]
  Percent Effect: -8.11%

## CCO[C@@H]1CCN(C(=O)c2ccc[nH]2)[C@@H]1Cc1cnn(C)c1
[1]
  Percent Effect: -1.78%
[2]
  Percent Effect: 5.04%

## CC1CCN(C(=O)c2ccn(COc3ccc(F)cc3)n2)CC1
[1]
  Percent Effect: 9.51%
[2]
  Percent Effect: -44.1%
